Screening data deposited in PubChem BioAssay by National Center for Advancing Translational Sciences (NCATS).
The list is not random: actives were taken first. Their share in the collection is about 10%.
HEK293 tox – HEK 293 cell cytotoxicity; HEK 293 viability, ATP luminescence (CellTiter-Glo), 48-72 h; actives 6.6% (n = 94,000); AID 1345083; Potency, µM (top dose mostly 115 µM), without a hit: at the top dose activity change, negative = cytotoxicity, usual class: inhibitors; also: nearly all actives have a fitted effect of over 60% in size
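250 HEK 293 cells/well; compound by pintool; incubated 48 or 72 hr at 37 degree Celsius; CellTiter-Glo added, 10 min RT, luminescence imaged.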
NPR1 antag – human Npr1 receptor antagonism; P16066; HEK293 hNpr1 GloSensor cGMP, ANP-stimulated luminescence; Potency, µM (top dose mostly 46.3 µM), for inactives: at the top dose activity change, negative = inhibition, most hits filed as inhibitors; actives 1.6% (n = 76,000); calls by dose curve; also: nearly all actives have a fitted effect of over 60% in size
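HEK293 cells stably expressing human Npr1 and cGMP GloSensor pGS-40F, loaded 2 h with 2% GloSensor reagent, given compound 30 min at room temperature. Luminescence read before and 20 min after 0.1 nM hNppA.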
GPT2 inhibitor – blocks human glutamate pyruvate transaminase 2. Recombinant GPT2, coupled pyruvate oxidase/HRP Amplex Red fluorescence. Potency, µM (top dose mostly 57.7 µM), without a hit: at the top dose activity change, negative = inhibition, actives largely listed as inhibitors. actives 0.25% (n = 100,000); also: nearly all actives have a fitted effect of over 60% in size
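Inhibition is scored from Amplex Red fluorescence generated when pyruvate oxidase and HRP act on pyruvate released by GPT2. Reactions contain 10ng/uL enzyme, 250uM a-KG and 2mM L-alanine and run 30 min at room temperature.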
NIH3T3 tox – kills NIH 3T3 cells; NIH 3T3 viability, CellTiter-Glo ATP luminescence, 48-72 h; Potency, µM (doses to about 96.7 µM), without a hit: at the highest dose activity change, negative = cytotoxicity, hits mostly inhibitors; actives 4.3% (n = 94,000); also: nearly all actives have a fitted effect of over 55% in size
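Cells were seeded at 400 per well, treated with pin-transferred compound, and kept 48 or 72 hr at 37 °C before CellTiter-Glo addition and luminescence imaging of cellular ATP.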
FLuc inh – blocks purified firefly luciferase enzyme activity. P08659. purified P. pyralis luciferase, luminescence, biochemical. Potency, µM (doses to about 115 µM), usual class: inhibitors. actives 2.5% (n = 76,000); also: nearly all actives have a fitted effect of over 65% in size
Target sequence (P08659 whole entry, looked up): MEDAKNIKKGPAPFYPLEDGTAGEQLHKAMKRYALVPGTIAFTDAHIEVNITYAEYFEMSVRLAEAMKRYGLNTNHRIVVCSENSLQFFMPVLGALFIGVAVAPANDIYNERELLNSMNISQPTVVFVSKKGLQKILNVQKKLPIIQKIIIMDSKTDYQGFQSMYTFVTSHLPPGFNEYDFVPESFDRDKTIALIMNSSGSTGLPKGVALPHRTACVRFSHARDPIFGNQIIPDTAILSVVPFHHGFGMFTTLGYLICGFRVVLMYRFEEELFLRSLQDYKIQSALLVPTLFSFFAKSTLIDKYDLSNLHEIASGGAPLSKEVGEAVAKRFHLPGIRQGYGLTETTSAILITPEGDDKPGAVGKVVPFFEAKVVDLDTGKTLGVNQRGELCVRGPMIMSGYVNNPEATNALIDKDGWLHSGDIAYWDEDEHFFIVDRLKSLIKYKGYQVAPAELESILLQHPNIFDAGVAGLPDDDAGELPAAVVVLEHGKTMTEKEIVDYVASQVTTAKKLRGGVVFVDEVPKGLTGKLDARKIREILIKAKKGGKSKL
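Purified 10nM P. pyralis luciferase with 10uM D-luciferin and 10uM ATP in 50mM Tris acetate pH 7.5, 10mM Mg acetate, 0.01% Tween-20, 0.05% BSA. qHTS titration; luminescence read by CCD imager.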
* hit, by the source's call; i = inactive; ? = inconclusive; nt = no result shown; [ ] = dose if it differs, or a comment. Unless noted, calls follow the shape of the dose curve; as a rule, active = well fitted curve in the direction sought with a large enough effect; inconclusive = small, poorly fitted or top-dose-only effect, or another doubt; inactive = no such curve, though single readings can be large; an effect the other way counts as inactive or inconclusive. % is scaled to controls: 0 for no effect and ±100 for the full control effect; potency is read from the fitted curve at half-maximal effect.

SMILES	HEK293 tox	NPR1 antag	GPT2 inhibitor	NIH3T3 tox	FLuc inh
Cn1nc(C2CCCCC2)cc1[C@H]1CN2CC[C@H]1C[C@@H]2CNC(=O)NCc1ccccc1	79µM*	1%	-2%	?	i
C=C[C@H]1CN2CC[C@H]1C[C@@H]2CNCc1cccc(Cl)c1	?	-14%[70.6 µM]	i	?	i
Cc1nc(-c2ccccc2Br)cc([C@H]2CN3CC[C@H]2C[C@@H]3CNC(=O)Nc2cccc(C#N)c2)n1	22µM*	-5%	-10%	28µM*	i
CC(C)=C1CC[C@]23CO[C@H](C2)[C@@](O)(C(=O)O)CCC13 (some centres undefined)	nt	nt	i	nt	nt
CC(C)NC(=O)OC[C@H]1C[C@@H]2CCN1C[C@@H]2c1cc(C2CCCC2)nc(-c2ccncc2)n1	22µM*	-23%	i	28µM*	i
COc1ccc(-c2cc([C@H]3CN4CC[C@H]3C[C@@H]4CNS(=O)(=O)c3ccc(C)cc3)n(C)n2)cc1OC	40µM*	1%	?	22µM*	i
COc1cc2c(cc1OCC1CC1)NC(=O)C21CCN(C(C)=O)CC1	-1%[172 µM]	3%[70.6 µM]	2%[88.5 µM]	?	i
COc1cc2c(cc1OCC1CCCC1)N([S+](=O)([O-])c1cccc(C(F)(F)F)c1)CC21CCN(CC(=O)O)CC1	45µM*	2%	i	40µM*	i
Cn1nc(-c2ccc3ccccc3c2)cc1[C@H]1CN2CC[C@H]1C[C@@H]2CNS(=O)(=O)c1cccs1	?	-4%	-30%	20µM*	?
O=S(=O)(NC[C@H]1C[C@@H]2CCN1C[C@@H]2CN1CCc2ccccc21)c1ccc(Cl)cc1	20µM*	4%	?	28µM*	i
C=C[C@H]1CN2CC[C@H]1C[C@@H]2CNC(=O)c1cc(OC)c(OC)c(OC)c1	?	3%[70.6 µM]	-6%[88.5 µM]	45µM*	i
CNC(=O)Oc1cccc2ccccc12	nt	nt	8.9µM*	nt	nt
O=C(CCc1c[nH]c2ccccc12)N1[C@H]2CC[C@@H]1c1cnc(-c3ccc(F)cc3)nc1C2	?	3%	i	?	?
COc1ccc(CN(Cc2ccc(OC)cc2)C[C@H]2C[C@@H]3CCN2C[C@@H]3c2cc(C3CCCC3)nn2C)cc1	25µM*	2%	0%	20µM*	i
C=C1CC[C@H]2[C@@H](/C=C(\C)C(=O)[C@@]3(OC(C)=O)C[C@H](C)[C@H](OC(=O)c4ccccc4)[C@@H]3[C@H]1OC(C)=O)C2(C)C	nt	nt	-27%[27.3 µM]	nt	nt
COc1ccc(S(=O)(=O)NC[C@H]2C[C@@H]3CCN2C[C@@H]3CN2CCCCC2)cc1	112µM*	3%[70.6 µM]	-15%[88.5 µM]	100µM*	i
CCOC(=O)[C@H]1CN(C(=O)CCc2ccccc2)[C@]2(C)C(=O)N(CC3CC3)c3ccccc3[C@H]12	?	nt	-6%[27.3 µM]	?	nt
Cc1noc(C)c1S(=O)(=O)N1[C@H]2CC[C@@H]1c1cnc(-c3ccccc3)nc1C2	?	?	4%	-26%	i
O=C(Cc1c(F)cccc1Cl)N1CCN(Cc2ccccc2)CC(O)C1 (centres undefined)	-3%	1%	0%[11.5 µM]	0%	i
CC[C@H]1CN2CC[C@H]1C[C@@H]2CNCc1ccc(C(F)(F)F)cc1	?	-1%[70.6 µM]	?	89µM*	i
C=CC(C)(C)c1[nH]c2cccc3c2c1C[C@@H]1[C@@H]3[C@@H](OC(C)=O)[C@H](C)CN1C	nt	nt	i	nt	nt
COc1ccc(CC(=O)N2CCN(Cc3ccccc3-c3cccnc3)CC2)cc1	?	nt	i	?	nt
CCOC(=O)[C@H]1CN(C(=O)c2cccc(OC)c2)[C@]2(C)C(=O)N(CC3CC3)c3ccccc3[C@H]12	?	nt	-2%[27.3 µM]	?	nt
C[C@H](NC(=O)Cc1cc(F)cc(F)c1)C(=O)N[C@@H]1N=C(c2ccccc2)c2ccccc2N(C)C1=O	nt	nt	-3%	nt	nt
COc1ccc(CC(=O)N2[C@H]3CC[C@@H]2c2cnc(-c4ccccc4)nc2C3)cc1OC	?	3%	i	-21%	i
SMILES	HEK293 tox	NPR1 antag	GPT2 inhibitor	NIH3T3 tox	FLuc inh
COc1ccccc1-c1cc([C@H]2CN3CC[C@H]2C[C@@H]3COC(=O)Nc2ccc(C(C)(C)C)cc2)n(C)n1	25µM*	-2%	-2%	22µM*	i
CCn1c(CO)nnc1C1CC(NC(=O)c2cnn(Cc3ccccc3)c2)C1 (centres undefined)	-11%	5%	-10%[11.5 µM]	-2%	i
Cc1nc(-c2ccc(N(C)C)cc2)cc([C@H]2CN3CC[C@H]2C[C@@H]3CNC(=O)NC(C)C)n1	?	1%[70.6 µM]	i	89µM*	i
Cc1nc(-c2ccc(C(F)(F)F)cc2)cc([C@H]2CN3CC[C@H]2C[C@@H]3CNC(=O)C(C)(C)C)n1	40µM*	0%	i	20µM*	i
N#Cc1cccc(NC(=O)NC[C@H]2C[C@@H]3CCN2C[C@@H]3CN2CCN(c3ccccc3)CC2)c1	?	-16%	-2%	22µM*	i
COc1ccccc1CC(=O)N1CC2(CCN(C)CC2)c2cc(OC)c(OCc3ccccc3)cc21	?	5%	i	32µM*	i
CCCCCn1cc(C(=O)c2cccc3ccccc23)c2ccccc21	nt	nt	-12%	nt	nt
COc1ccc(NC(=O)NC[C@H]2C[C@@H]3CCN2C[C@@H]3c2cc(-c3cccs3)nn2C)cc1	?	3%	0%	?	i
C=C[C@H]1CN2CC[C@H]1C[C@@H]2CNC(=O)Nc1ccc(Oc2ccccc2)cc1	100µM*	4%[70.6 µM]	i	?	i
CC[C@H]1CN2CC[C@H]1C[C@@H]2CNS(=O)(=O)c1cccs1	-1%[172 µM]	0%[70.6 µM]	2%[88.5 µM]	1%[174 µM]	i
CCNC(=O)N1CCC2(CC1)c1nccn1-c1ccccc1CN2CC(C)C	-10%	-2%	1%	3%	i
O=C(Cc1ccc(F)cc1)N1CCN(C2CCN(CCc3ccccc3)C2=O)CC1 (centres undefined)	-4%	-5%	-9%	-20%	i
COc1ccc(C(=O)c2c(C)n(CCN3CCOCC3)c3cc(I)ccc23)cc1	nt	nt	i	nt	nt
C#C[C@H]1CN2CC[C@H]1C[C@@H]2CNC(=O)Nc1ccc(Oc2ccccc2)cc1	40µM*	-1%[70.6 µM]	4%[88.5 µM]	40µM*	i
Cn1nc(-c2ccccc2)cc1[C@H]1CN2CC[C@H]1C[C@@H]2CNC(=O)c1cccs1	?	3%[70.6 µM]	1%[88.5 µM]	?	i
COc1cc2c(cc1-c1cccc(NC(C)=O)c1)NC(=O)C21CCN(C(C)=O)CC1	i	-3%[70.6 µM]	3%[88.5 µM]	?	i
